Measured values as given in the supplement of paper PMC10849652.
Targets with a hit are over-represented here; the source holds about 7,900 in all. About 0.6% of all pairs of compound and target were hits.

How the values were obtained:
Test in all cases: log2 fold change, soluble protein after heating vs DMSO (PISA); higher = thermal stabilisation; K562 cells, 10 uM, 30 min; active = over 0.2 and 3.5 SD of the protein, either way, in both replicates (recomputed)
[1] = compound: CC[C@@H]1C(=O)N(C)c2cnc(Nc3ccc(C(=O)NC4CCN(C)CC4)cc3OC)nc2N1C1CCCC1
Outline: (§1)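 Soluble protein was quantified by TMTpro 16plex LC-MS/MS after channel sums were equalised. It was obtained as the supernatant after 21,000xg for 90 min from pooled aliquots of K562 cells (2×10^6 cells/mL, 10 μM compound, 30 min) heated for 3 min across 48°C-58°C and extracted in PBS with 0.5% NP-40 at 4°C. Thermal stability values are relative to control samples and come from duplicates. They are given as log2 fold changes.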

volasertib = compound: CC[C@@H]1C(=O)N(C)c2cnc(Nc3ccc(C(=O)N[C@H]4CC[C@H](N5CCN(CC6CC6)CC5)CC4)cc3OC)nc2N1C(C)C [volasertib]
Outline: as §1

[2] = compound: CC[C@H](C)N1C=C(C2=C(C=C(C=C21)C3=CN=C(C=C3)N4CCNCC4)C(=O)NCC5=C(C=C(NC5=O)C)C)C
Outline: as §1

epoxomicin = compound: CC[C@H](C)[C@@H](C(=O)N[C@@H]([C@@H](C)O)C(=O)N[C@@H](CC(C)C)C(=O)[C@]1(CO1)C)NC(=O)[C@H]([C@@H](C)CC)N(C)C(=O)C [epoxomicin]
Outline: as §1

[3] = compound: CCn1c(C(=O)N(C2CC2)C2CC2)cc2c3c(ncn3C)c(Nc3cc(C)n(C)n3)nc21
Outline: as §1

[4] = compound: CCn1cc(-c2ccnc3[nH]c(-c4cccc(CN(C)C)c4)cc23)c(-c2ccc(NC(=O)N(C)C)cc2)n1
Outline: as §1

[5] = compound: CN(C)CC(=O)Nc1ccc2[nH]c(=O)c3ccccc3c2c1
Outline: as §1

rosiglitazone = compound: CN(CCOC1=CC=C(C=C1)C[C@H]2C(=O)NC(=O)S2)C3=CC=CC=N3 (racemic) [rosiglitazone]
Outline: as §1

[6] = compound: CN1C2=C(C3=C1C(=O)N(N=C3)CC4=CC(=CC=C4)N)SC(=C2)S(=O)C
Outline: as §1

[7] = compound: CN1CCC(CNc2ccc3ncc(-c4cccc(OC(F)(F)F)c4)n3n2)CC1
Outline: as §1

saracatinib = compound: CN1CCN(CCOc2cc(OC3CCOCC3)c3c(Nc4c(Cl)ccc5c4OCO5)ncnc3c2)CC1 [saracatinib]
Outline: as §1

sotrastaurin = compound: CN1CCN(c2nc(C3=C(c4c[nH]c5ccccc45)C(=O)NC3=O)c3ccccc3n2)CC1 [sotrastaurin]
Outline: as §1

alvocidib = compound: CN1CC[C@H](c2c(O)cc(O)c3c(=O)cc(-c4ccccc4Cl)oc23)[C@H](O)C1 [alvocidib]
Outline: as §1

Tubastatin A = compound: CN1CCc2c(c3ccccc3n2Cc2ccc(C(=O)NO)cc2)C1 [Tubastatin A]
Outline: as §1

[8] = compound: CNC(=O)C1=CC=CC=C1NC2=NC(=NC=C2Cl)NC3=C(C=C(C=C3)N4CCOCC4)OC
Outline: as §1

defactinib = compound: CNC(=O)c1ccc(Nc2ncc(C(F)(F)F)c(NCc3nccnc3N(C)S(C)(=O)=O)n2)cc1 [defactinib]
Outline: as §1

rucaparib = compound: CNCc1ccc(-c2[nH]c3cc(F)cc4c3c2CCNC4=O)cc1 [rucaparib]
Outline: as §1

[9] = compound: CNc1nc(-c2ccc3c(N)n[nH]c3c2)cc(N2C[C@@H](C(=O)NC3CCCCC3)CC[C@H]2C)n1
Outline: as §1

encorafenib = compound: COC(=O)N[C@@H](C)CNc1nccc(-c2cn(C(C)C)nc2-c2cc(Cl)cc(NS(C)(=O)=O)c2F)n1 [encorafenib]
Outline: as §1

[10] = compound: COC(=O)[C@H](CCSC)NC(=O)C1=C(C=C(C=C1)NC[C@H](CS)N)C2=CC=CC=C2
Outline: as §1

Measured: log2 fold change

B4GALT1 (UniProt P15291)
Sequence of UniProt P15291 (P15291 whole entry, looked up): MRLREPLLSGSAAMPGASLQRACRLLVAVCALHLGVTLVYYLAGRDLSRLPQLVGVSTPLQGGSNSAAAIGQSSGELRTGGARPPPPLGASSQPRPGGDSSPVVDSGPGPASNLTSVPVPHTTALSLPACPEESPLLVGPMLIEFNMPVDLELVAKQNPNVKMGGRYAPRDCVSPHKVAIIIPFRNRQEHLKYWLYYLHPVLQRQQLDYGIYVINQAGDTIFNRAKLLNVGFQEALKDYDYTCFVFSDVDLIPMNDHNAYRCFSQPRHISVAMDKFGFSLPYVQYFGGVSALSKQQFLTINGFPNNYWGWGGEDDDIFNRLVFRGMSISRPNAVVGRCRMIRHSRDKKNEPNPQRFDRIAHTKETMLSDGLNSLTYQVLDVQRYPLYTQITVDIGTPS
inactive: [2] 0.033 | epoxomicin 0.051 | [3] 0.041 | [4] -0.048 | [5] -0.03 | rosiglitazone 0.072 | [6] -0.081 | saracatinib -0.017 | sotrastaurin -0.07 | alvocidib -0.117 | Tubastatin A 0.063 | [8] 0.023 | defactinib 0.066 | rucaparib 0.013 | [9] -0.041 | encorafenib 0.032 | [10] -0.084
active: [1] -0.324 | volasertib -0.571 | [7] -0.28

ADPRHL2 (UniProt Q9NX46)
Sequence of UniProt Q9NX46 (Q9NX46 whole entry, looked up): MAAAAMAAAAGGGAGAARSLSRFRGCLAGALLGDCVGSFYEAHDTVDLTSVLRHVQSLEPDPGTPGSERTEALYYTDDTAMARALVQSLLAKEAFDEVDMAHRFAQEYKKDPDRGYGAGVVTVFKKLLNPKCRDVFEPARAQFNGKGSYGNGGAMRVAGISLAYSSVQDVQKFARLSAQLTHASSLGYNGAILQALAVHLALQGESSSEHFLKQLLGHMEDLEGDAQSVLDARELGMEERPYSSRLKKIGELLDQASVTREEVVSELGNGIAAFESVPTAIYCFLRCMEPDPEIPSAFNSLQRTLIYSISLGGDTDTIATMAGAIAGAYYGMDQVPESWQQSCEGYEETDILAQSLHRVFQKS
inactive: [1] -0.027 | volasertib 0.071 | [2] -0.028 | epoxomicin 0.145 | [3] -0.05 | [4] -0.093 | [5] 0.116 | rosiglitazone 0.002 | [6] -0.042 | [7] 0.133 | saracatinib 0.039 | sotrastaurin -0.001 | alvocidib -0.003 | Tubastatin A 0.031 | [8] 0.049 | defactinib 0.015 | rucaparib -0.085 | [9] -0.026 | encorafenib -0.009 | [10] -0.116

ATL2 (UniProt Q8NHH9)
Sequence of UniProt Q8NHH9 (Q8NHH9 whole entry, looked up): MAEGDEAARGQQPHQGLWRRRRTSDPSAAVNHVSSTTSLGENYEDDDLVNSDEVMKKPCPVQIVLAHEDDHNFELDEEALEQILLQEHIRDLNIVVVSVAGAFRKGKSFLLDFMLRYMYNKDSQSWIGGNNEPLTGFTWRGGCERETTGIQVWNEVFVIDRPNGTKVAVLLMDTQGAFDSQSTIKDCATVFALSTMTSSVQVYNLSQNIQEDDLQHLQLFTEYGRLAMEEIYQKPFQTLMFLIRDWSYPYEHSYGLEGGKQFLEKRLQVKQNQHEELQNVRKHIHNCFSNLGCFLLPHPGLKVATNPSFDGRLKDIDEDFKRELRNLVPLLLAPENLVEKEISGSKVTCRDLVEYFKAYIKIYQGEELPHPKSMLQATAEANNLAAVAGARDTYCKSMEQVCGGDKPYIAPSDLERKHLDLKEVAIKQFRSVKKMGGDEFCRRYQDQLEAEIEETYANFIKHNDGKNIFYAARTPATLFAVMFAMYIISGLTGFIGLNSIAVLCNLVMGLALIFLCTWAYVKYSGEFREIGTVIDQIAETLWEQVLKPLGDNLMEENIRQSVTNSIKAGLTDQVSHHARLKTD
inactive: [1] 0.031 | volasertib 0.037 | [2] 0.066 | epoxomicin 0.092 | [3] -0.051 | [4] -0.127 | [5] 0.028 | rosiglitazone 0.017 | [6] -0.078 | [7] -0.032 | saracatinib -0.032 | sotrastaurin 0.05 | alvocidib -0.05 | Tubastatin A 0.047 | [8] 0.005 | defactinib 0.008 | rucaparib 0.019 | [9] 0.035 | encorafenib 0.005 | [10] 0.008

ATP9B (UniProt O43861)
Sequence of UniProt O43861 (O43861 whole entry, looked up): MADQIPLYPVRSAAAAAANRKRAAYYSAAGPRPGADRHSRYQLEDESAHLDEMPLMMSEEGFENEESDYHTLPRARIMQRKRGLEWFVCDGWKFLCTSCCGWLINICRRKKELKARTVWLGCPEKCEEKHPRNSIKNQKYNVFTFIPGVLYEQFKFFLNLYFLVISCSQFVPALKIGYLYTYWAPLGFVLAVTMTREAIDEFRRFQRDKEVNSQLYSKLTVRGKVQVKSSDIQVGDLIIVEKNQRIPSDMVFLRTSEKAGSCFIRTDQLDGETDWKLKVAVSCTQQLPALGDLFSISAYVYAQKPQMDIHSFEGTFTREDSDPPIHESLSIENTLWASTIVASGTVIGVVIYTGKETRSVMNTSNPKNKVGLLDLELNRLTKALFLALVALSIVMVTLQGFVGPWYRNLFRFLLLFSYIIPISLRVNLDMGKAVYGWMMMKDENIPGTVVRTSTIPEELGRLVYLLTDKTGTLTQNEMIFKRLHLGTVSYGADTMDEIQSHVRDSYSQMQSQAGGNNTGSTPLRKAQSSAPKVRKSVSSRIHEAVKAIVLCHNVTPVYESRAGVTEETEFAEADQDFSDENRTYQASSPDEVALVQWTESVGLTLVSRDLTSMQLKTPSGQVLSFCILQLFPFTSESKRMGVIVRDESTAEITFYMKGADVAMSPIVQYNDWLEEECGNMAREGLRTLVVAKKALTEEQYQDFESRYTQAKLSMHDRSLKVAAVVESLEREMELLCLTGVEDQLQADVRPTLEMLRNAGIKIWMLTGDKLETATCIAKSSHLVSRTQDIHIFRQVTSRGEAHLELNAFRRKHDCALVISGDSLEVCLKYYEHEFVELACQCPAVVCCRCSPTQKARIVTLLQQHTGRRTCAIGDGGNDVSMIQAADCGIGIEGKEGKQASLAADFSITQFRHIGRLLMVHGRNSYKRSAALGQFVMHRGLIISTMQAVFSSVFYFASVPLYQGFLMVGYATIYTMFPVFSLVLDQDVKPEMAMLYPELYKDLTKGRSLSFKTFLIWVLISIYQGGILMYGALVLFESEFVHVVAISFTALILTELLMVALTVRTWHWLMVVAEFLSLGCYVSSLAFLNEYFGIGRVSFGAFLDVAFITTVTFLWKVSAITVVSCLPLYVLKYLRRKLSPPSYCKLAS
inactive: [1] -0.002 | volasertib -0.15 | [2] -0.125 | epoxomicin 0.055 | [3] -0.204 | [4] -0.023 | [5] 0.013 | rosiglitazone 0.08 | [6] 0.013 | [7] -0.109 | saracatinib 0.13 | sotrastaurin -0.185 | alvocidib 0.008 | Tubastatin A -0.055 | [8] -0.02 | defactinib -0.025 | rucaparib 0.081 | [9] -0.027 | encorafenib 0.058 | [10] 0.06

ABHD17A isoform 2 (UniProt Q96GS6)
Sequence of UniProt Q96GS6 (Q96GS6 whole entry, looked up): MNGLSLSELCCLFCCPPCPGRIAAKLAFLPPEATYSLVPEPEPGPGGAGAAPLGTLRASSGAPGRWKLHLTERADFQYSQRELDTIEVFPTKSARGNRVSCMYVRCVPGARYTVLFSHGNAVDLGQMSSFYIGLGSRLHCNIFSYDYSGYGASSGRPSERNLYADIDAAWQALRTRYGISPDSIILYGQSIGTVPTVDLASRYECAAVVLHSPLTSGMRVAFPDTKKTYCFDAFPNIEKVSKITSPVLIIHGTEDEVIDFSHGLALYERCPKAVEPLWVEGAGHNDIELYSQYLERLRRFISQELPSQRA
active: [7] -0.377 | [8] -0.595
inactive: [1] -0.072 | volasertib -0.172 | [2] -0.084 | epoxomicin -0.057 | [3] -0.058 | [4] -0.17 | [5] -0.067 | rosiglitazone 0.009 | [6] -0.015 | saracatinib 0.002 | sotrastaurin 0.01 | alvocidib 0.04 | Tubastatin A 0.065 | defactinib -0.008 | rucaparib 0.017 | [9] -0.052 | encorafenib 0.104 | [10] 0.059

ACADM isoform 2 (UniProt P11310)
active: sotrastaurin 0.274
inactive: [1] -0.045 | volasertib -0.03 | [2] -0.015 | epoxomicin 0.015 | [3] 0.014 | [4] -0.042 | [5] -0.024 | rosiglitazone 0.008 | [6] -0.078 | [7] -0.011 | saracatinib 0.031 | alvocidib -0.006 | Tubastatin A -0.03 | [8] 0.019 | defactinib -0.016 | rucaparib -0.024 | [9] 0.083 | encorafenib -0.016 | [10] 0.004

ATP6V0A1 isoform 3 (UniProt Q93050)
inactive: [1] -0.056 | volasertib 0.174 | [2] -0.01 | epoxomicin 0.044 | [3] 0.034 | [4] -0.054 | [5] -0.009 | rosiglitazone -0.017 | [6] 0.239 | [7] -0.137 | saracatinib -0.253 | sotrastaurin -0.236 | alvocidib 0.06 | Tubastatin A 0.089 | [8] -0.052 | defactinib 0.125 | rucaparib 0.154 | [9] 0.032 | encorafenib 0.196 | [10] -0.02

APLP2 (UniProt Q06481)
inactive: [1] 0.076 | volasertib -0.04 | [2] -0.092 | epoxomicin 0.017 | [3] 0.089 | [4] 0.006 | [5] -0.106 | rosiglitazone -0.026 | [6] -0.004 | [7] 0.179 | saracatinib 0.072 | sotrastaurin 0.094 | alvocidib 0.011 | Tubastatin A 0.014 | [8] 0.009 | defactinib -0.055 | rucaparib -0.082 | [9] -0.051 | encorafenib 0.02 | [10] 0.051

AK6 (UniProt Q9Y3D8)
Sequence of UniProt Q9Y3D8 (Q9Y3D8 whole entry, looked up): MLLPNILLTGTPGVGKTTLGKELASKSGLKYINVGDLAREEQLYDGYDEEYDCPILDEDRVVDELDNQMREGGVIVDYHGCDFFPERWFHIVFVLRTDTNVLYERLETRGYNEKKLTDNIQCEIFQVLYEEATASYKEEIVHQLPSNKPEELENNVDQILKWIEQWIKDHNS
active: volasertib -0.438
inactive: [1] -0.304 | [2] -0.001 | epoxomicin 0.08 | [3] -0.081 | [4] -0.007 | [5] 0.148 | rosiglitazone 0.074 | [6] 0.027 | [7] -0.322 | saracatinib -0.154 | sotrastaurin -0.121 | alvocidib -0.045 | Tubastatin A 0.03 | [8] 0.018 | defactinib -0.095 | rucaparib 0.092 | [9] -0.053 | encorafenib 0.095 | [10] -0.09

ANXA5 (UniProt P08758)
Sequence of UniProt P08758 (P08758 whole entry, looked up): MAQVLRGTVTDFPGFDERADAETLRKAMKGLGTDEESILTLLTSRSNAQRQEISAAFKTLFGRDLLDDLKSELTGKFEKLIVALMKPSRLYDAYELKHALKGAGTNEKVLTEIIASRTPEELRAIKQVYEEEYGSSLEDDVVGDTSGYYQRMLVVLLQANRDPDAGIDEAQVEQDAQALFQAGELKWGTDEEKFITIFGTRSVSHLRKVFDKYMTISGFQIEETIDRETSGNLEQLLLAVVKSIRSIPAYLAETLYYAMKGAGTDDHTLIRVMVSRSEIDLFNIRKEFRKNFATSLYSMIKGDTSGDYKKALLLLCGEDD
active: volasertib -0.214
inactive: [1] -0.084 | [2] 0.04 | epoxomicin 0.068 | [3] 0.002 | [4] -0.041 | [5] 0.012 | rosiglitazone 0.007 | [6] -0.04 | [7] -0.042 | saracatinib -0.023 | sotrastaurin -0.038 | alvocidib -0.083 | Tubastatin A -0.006 | [8] 0.039 | defactinib -0.082 | rucaparib -0.001 | [9] 0.012 | encorafenib 0.083 | [10] -0.062

BZW2 (UniProt Q9Y6E2)
inactive: [1] -0.193 | [2] 0.042 | epoxomicin 0.043 | [3] -0.019 | [4] -0.016 | [5] 0.02 | rosiglitazone 0.046 | [6] -0.037 | saracatinib -0.007 | sotrastaurin -0.032 | alvocidib -0.086 | Tubastatin A -0.004 | [8] -0.006 | defactinib -0.057 | rucaparib -0.022 | [9] 0.001 | encorafenib 0.058 | [10] -0.026
active: volasertib -0.367 | [7] -0.298

ALDH18A1 (UniProt P54886)
Sequence of UniProt P54886 (P54886 whole entry, looked up): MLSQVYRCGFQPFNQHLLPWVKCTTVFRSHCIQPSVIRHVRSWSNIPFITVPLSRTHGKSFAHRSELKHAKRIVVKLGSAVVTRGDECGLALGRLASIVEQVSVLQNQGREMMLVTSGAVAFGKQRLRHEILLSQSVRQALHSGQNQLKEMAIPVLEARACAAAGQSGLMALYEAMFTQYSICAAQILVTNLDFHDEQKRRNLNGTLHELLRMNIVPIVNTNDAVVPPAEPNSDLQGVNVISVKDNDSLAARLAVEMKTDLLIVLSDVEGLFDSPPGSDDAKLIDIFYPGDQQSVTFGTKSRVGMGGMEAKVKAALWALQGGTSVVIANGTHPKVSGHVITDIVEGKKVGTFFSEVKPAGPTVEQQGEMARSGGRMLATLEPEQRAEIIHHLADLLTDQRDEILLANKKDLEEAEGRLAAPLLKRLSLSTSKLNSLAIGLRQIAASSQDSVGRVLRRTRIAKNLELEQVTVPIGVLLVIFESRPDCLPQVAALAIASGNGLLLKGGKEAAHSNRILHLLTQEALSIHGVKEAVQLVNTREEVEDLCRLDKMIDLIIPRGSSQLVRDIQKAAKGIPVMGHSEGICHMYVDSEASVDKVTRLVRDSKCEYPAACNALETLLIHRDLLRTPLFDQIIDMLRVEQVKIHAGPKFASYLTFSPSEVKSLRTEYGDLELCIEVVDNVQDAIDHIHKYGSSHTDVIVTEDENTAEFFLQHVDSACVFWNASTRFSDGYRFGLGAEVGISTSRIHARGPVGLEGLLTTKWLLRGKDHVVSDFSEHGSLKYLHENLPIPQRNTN
active: volasertib -0.713
inactive: [1] -0.418 | [2] 0.092 | epoxomicin 0.1 | [3] -0.117 | [4] -0.208 | [5] 0.041 | rosiglitazone 0.148 | [6] 0.054 | [7] -0.054 | saracatinib -0.038 | sotrastaurin -0.178 | alvocidib 0.063 | Tubastatin A -0.027 | [8] -0.065 | defactinib -0.122 | rucaparib 0.001 | [9] -0.281 | encorafenib 0.098 | [10] -0.047

BPHL (UniProt Q86WA6)
inactive: [1] 0.013 | volasertib -0.005 | [2] 0.065 | epoxomicin 0.005 | [3] 0.027 | [4] -0.017 | [5] -0.07 | rosiglitazone 0.041 | [6] 0.017 | [7] 0.063 | saracatinib 0.056 | sotrastaurin 0.019 | alvocidib -0.083 | Tubastatin A -0.259 | [8] 0.025 | defactinib -0.014 | rucaparib 0.069 | [9] 0.006 | encorafenib -0.012 | [10] -0.017

ACIN1 (UniProt Q9UKV3)
active: defactinib -0.253
inactive: [1] -0.017 | volasertib -0.056 | [2] -0.012 | epoxomicin -0.048 | [3] -0.057 | [4] 0.004 | [5] -0.034 | rosiglitazone 0.008 | [6] -0.021 | [7] -0.097 | saracatinib -0.027 | sotrastaurin -0.01 | alvocidib -0.057 | Tubastatin A 0.032 | [8] -0.165 | rucaparib -0.017 | [9] -0.054 | encorafenib -0.038 | [10] 0.003

ALG3 (UniProt Q92685)
Sequence of UniProt Q92685 (Q92685 whole entry, looked up): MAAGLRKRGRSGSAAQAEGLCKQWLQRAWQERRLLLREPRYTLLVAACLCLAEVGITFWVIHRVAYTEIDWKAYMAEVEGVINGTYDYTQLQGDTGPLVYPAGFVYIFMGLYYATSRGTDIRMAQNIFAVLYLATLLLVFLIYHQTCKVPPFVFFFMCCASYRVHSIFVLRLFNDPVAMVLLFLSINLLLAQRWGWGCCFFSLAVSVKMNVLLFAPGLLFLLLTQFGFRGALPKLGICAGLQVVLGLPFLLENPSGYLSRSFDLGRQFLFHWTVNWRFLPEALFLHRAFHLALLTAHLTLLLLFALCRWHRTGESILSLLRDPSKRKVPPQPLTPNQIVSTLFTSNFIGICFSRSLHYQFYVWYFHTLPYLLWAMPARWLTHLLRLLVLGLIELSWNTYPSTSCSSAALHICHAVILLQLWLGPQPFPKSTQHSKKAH
inactive: [1] 0.005 | volasertib -0.164 | [2] 0.02 | epoxomicin 0.039 | [3] -0.022 | [4] -0.037 | [5] -0.002 | rosiglitazone 0.049 | [6] -0.028 | [7] 0.033 | saracatinib 0.145 | sotrastaurin -0.047 | alvocidib 0.055 | Tubastatin A -0.056 | [8] 0.116 | defactinib 0.009 | rucaparib 0.1 | [9] 0.056 | encorafenib 0.076 | [10] 0.013

ATG4B isoform 2 (UniProt Q9Y4P1)
Sequence of UniProt Q9Y4P1 (Q9Y4P1 whole entry, looked up): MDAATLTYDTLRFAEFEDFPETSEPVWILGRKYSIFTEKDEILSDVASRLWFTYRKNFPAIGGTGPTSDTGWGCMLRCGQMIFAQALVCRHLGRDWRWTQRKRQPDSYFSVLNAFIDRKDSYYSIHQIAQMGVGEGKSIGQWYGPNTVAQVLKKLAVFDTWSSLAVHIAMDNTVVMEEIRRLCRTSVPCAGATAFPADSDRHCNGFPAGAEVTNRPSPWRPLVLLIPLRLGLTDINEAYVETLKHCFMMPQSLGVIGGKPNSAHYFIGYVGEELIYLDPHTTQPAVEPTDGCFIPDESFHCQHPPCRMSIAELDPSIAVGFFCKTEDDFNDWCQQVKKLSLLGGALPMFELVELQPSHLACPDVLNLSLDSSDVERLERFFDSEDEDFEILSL
inactive: [1] -0.007 | volasertib -0.441 | [2] 0.16 | epoxomicin -0.013 | [3] 0.011 | [4] 0.039 | [5] 0.08 | rosiglitazone 0.136 | [6] 0.1 | [7] -0.302 | saracatinib -0.186 | sotrastaurin -0.297 | alvocidib -0.19 | Tubastatin A 0.02 | [8] 0.027 | defactinib -0.263 | rucaparib -0.02 | [9] 0.004 | encorafenib -0.003 | [10] -0.04
